PubChem BioAssay (NCATS)
Inconclusive results are not listed. Active and inactive are the calls of the source. Unless noted, the call rests on the fitted dose curve; in most records, active means well fitted curve in the direction sought with a large enough effect; inconclusive means small, poorly fitted or top-dose-only effect, or another doubt; inactive means no such curve, though single readings can be large; an effect the other way counts as inactive or inconclusive.

Legend:
[1] = biological target: Rap guanine nucleotide exchange factor 3 (Homo sapiens) (UniProt O95398); assay: Confirmatory qHTS for antagonist of cAMP-regulated guanine nucleotide exchange factor 3 (EPAC1) (AID 1645880); further: nearly all actives have a fitted effect of over 55% in size; further: potency means the concentration at half of the fitted maximal effect
Method in brief: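 Released BODIPY-GDP fluoresces less than Rap1-bound BODIPY-GDP; the signal is followed at 480/540 nm at 5-min intervals over 30 min, after 5 min at room temperature. Reactions contain 100 nM EPAC1, 250 nM RAP1B-BODIPY-GDP and 50 uM GDP; results are normalized to ATA and DMSO.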

[2] = biological target: Rap guanine nucleotide exchange factor 3 (Homo sapiens) (UniProt O95398); assay: Confirmatory qHTS for agonist of cAMP-regulated guanine nucleotide exchange factor 3 (EPAC1) (AID 1645881); further: nearly all actives have a fitted effect of over 75% in size; further: potency means the concentration at half of the fitted maximal effect;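 on activation: EPAC1 catalysed release of BODIPY-GDP from Rap1B seen as fluorescence loss; 100% = effect of cAMP agonist control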
[3] = biological target: Rap guanine nucleotide exchange factor 4 (Homo sapiens) (UniProt Q8WZA2); assay: Confirmatory qHTS for agonist of cAMP-regulated guanine nucleotide exchange factor 4 (EPAC2) (AID 1645884);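 further: nucleotide exchange releases bodipy-GDP from Rap1 and this lowers its fluorescence; nearly all actives have a fitted effect of over 65% in size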; further: potency means the concentration at half of the fitted maximal effect; on activation: on the % scale 0 is the no-effect control and ±100 the full control effect
[4] = biological target: Rap guanine nucleotide exchange factor 4 (Homo sapiens) (UniProt Q8WZA2); assay: Confirmatory qHTS for antagonist of cAMP-regulated guanine nucleotide exchange factor 4 (EPAC2) (AID 1645885); further: nearly all actives have a fitted effect of over 25% in size; further: potency means the concentration at half of the fitted maximal effect
[5] = biological target: Rap guanine nucleotide exchange factor 3 (Homo sapiens) (UniProt O95398); assay: Counterscreen qHTS for antagonist of cAMP-regulated guanine nucleotide exchange factor 3 (EPAC1) (AID 1645888); further: % of control where 0% means no effect
Method in brief: (§1)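 Rap1B–BODIPY-GDP (250 nM) with 50 uM GDP; compounds pin-transferred to 9.74 nM–152 uM final (activator) or from 7.32 nM upwards (inhibitor). Fluorescence Ex/Em 480/540 nm read at 5 and 30 min, then after adding cAMP or buffer, at room temperature.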

[6] = biological target: Rap guanine nucleotide exchange factor 3 (Homo sapiens) (UniProt O95398); assay: Counterscreen qHTS for agonist of cAMP-regulated guanine nucleotide exchange factor 3 (EPAC1) (AID 1645889); further: nearly all actives have a fitted effect of over 40% in size; further: potency means the concentration at half of the fitted maximal effect; on activation: % of control where 0% means no effect
Method in brief: as §1

[7] = AP1 Signaling Pathway (AID 357; active means well fitted curve in either direction with a large enough effect, not every such curve was filed as active;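 further: ME-180 reporter cells stimulated with EGF at its EC50 level; on the % scale 0 is the no-effect control and ±100 the full control effect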)
Method in brief: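 Titration-series screen for positive or negative modulators of EC50 EGF-induced signaling in ME-180 cells carrying an AP-1-driven beta-lactamase reporter. After 5 hours at 37 degrees Celsius, CCF4 460nm/530nm emission ratio gave %Activity; AC50 values derived.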

[8] = NFAT Signaling Pathway (AID 444; active means well fitted curve in either direction with a large enough effect, not every such curve was filed as active;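 further: carbachol stimulus at about its EC50 of 1 µM final; on the % scale 0 is the no-effect control and ±100 the full control effect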); settings: Jurkat NFAT-bla M1, carbachol, beta-lactamase ratio, 5 h; at 17.2 µM (top of the series)
Method in brief: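 Jurkat cells with NFAT-driven β-lactamase reporter and co-expressed M1 receptor, stimulated with carbachol (final 1 uM, ~EC50), compound titration, 5 h at 37 °C. CCF4 loaded 1 h at RT; 460/530 nm ratio gave %activity and AC50.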

[9] = Stat Signaling Pathway (AID 446; active means well fitted curve in either direction with a large enough effect, not every such curve was filed as active;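 further: ME-180 cervical cancer cells given 40 pM IL-6 alongside compound; SIE-controlled beta-lactamase reporter measured as 460/530 nm FRET emission ratio; on the % scale 0 is the no-effect control and ±100 the full control effect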)
Method in brief: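 Overnight-plated ME-180 cells bearing a STAT Inducible Element beta-lactamase reporter; 5 h co-exposure to compound and 40 pM IL-6; values normalized to 300 pM IL-6 and 125 nM JAK inhibitor controls.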

[10] = biological target: Glucocorticoid receptor (Homo sapiens) (UniProt P04150); assay: GR-GFP Redistribution (AID 450;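 active means compounds whose dose series gives a full or clear partial fitted curve of increased nuclear translocation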; further: potency means the concentration at half of the fitted maximal effect); settings: U2OS GR-GFP nuclear translocation, laser cytometry, 2 h
Glucocorticoid receptor (Homo sapiens), sequence (P04150 whole entry, looked up): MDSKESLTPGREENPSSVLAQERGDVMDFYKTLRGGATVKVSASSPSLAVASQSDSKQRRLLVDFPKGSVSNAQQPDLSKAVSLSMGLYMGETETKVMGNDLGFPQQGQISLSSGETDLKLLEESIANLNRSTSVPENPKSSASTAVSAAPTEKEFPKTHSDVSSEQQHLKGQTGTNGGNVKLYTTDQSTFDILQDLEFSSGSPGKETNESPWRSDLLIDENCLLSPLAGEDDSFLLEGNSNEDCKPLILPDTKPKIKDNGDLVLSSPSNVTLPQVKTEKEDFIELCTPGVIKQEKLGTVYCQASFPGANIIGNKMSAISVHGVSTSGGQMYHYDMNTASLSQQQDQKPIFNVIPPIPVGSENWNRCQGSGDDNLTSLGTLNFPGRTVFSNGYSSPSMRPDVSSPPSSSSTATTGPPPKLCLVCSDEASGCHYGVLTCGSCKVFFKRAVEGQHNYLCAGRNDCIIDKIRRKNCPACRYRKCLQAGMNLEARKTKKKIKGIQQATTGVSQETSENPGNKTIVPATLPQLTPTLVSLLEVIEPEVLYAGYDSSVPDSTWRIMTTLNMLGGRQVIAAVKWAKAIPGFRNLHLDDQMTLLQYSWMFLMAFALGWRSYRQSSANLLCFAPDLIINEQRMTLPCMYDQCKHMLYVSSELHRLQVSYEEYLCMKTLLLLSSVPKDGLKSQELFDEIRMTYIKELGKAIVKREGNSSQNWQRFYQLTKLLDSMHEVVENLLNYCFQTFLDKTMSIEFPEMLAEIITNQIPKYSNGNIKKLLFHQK

Rap guanine nucleotide exchange factor 4 (Homo sapiens), sequence (Q8WZA2 whole entry, looked up): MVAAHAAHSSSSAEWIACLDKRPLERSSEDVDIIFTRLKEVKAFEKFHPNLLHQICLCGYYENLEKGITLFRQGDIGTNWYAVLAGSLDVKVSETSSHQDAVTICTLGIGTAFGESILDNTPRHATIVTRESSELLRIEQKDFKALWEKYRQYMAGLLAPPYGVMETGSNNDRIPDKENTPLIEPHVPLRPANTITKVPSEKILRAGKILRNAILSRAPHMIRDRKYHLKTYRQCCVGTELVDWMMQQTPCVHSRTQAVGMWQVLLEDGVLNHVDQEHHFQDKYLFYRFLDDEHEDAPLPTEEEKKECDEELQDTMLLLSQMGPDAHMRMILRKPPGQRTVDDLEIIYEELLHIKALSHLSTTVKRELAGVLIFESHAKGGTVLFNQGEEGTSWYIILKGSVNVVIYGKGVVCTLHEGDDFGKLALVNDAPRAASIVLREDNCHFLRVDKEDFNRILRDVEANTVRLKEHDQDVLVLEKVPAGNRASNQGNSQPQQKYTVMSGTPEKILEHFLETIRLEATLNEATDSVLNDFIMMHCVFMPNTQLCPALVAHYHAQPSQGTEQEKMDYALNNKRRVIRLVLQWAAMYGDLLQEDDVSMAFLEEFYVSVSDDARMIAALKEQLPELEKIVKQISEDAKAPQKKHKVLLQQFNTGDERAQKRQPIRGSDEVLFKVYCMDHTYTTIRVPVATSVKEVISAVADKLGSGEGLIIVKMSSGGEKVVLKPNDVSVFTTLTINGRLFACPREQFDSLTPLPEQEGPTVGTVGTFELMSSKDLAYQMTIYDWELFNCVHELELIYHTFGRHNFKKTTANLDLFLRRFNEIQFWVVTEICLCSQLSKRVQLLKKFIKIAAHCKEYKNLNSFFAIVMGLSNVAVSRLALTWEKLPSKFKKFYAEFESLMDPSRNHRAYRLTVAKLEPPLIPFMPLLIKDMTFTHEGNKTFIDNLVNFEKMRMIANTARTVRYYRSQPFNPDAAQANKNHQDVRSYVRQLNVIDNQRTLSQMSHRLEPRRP
Rap guanine nucleotide exchange factor 3 (Homo sapiens), sequence (O95398 whole entry, looked up): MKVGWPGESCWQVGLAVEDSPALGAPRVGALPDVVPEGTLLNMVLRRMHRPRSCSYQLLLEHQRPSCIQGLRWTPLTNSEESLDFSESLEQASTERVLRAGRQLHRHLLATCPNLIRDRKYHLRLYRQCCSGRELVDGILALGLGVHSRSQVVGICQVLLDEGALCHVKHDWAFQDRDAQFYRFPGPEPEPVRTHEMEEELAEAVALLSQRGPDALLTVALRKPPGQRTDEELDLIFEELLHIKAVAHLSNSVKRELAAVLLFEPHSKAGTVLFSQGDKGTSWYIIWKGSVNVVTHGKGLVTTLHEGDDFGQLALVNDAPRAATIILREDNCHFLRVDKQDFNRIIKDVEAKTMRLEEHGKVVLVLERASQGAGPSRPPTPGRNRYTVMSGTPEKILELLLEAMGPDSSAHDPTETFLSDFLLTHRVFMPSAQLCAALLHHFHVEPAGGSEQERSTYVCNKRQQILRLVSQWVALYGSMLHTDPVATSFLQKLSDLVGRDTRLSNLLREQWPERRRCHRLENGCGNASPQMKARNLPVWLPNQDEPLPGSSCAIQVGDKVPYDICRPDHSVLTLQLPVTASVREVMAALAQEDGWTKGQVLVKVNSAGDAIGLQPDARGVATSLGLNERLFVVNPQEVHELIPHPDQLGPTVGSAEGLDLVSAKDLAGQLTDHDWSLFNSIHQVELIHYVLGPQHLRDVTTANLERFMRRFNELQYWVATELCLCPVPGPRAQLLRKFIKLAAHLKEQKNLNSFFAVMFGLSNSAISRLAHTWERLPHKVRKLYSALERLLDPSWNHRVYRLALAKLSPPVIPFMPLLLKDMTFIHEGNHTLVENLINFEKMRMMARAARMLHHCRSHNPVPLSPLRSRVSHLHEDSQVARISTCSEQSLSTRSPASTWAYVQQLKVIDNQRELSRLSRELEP

Cn1cccc1/C=C1/C(=O)NC(=S)N(Cc2ccc(F)cc2)C1=O
inactive: Potency [2] | activation [3] 0.836% [at 17.1 µM, percent relative to cAMP agonist control] | activity change, negative = inhibition [4] -22.8% [at 12.7 µM] | activity change, negative = inhibition [5] -2.5% [at 30.8 µM] | activation [6] 10.8% [at 30.8 µM]
active: Potency [1] 31.6 µM

Cc1ccc(N2C(=O)NC(=O)/C(=C\C=C\c3ccco3)C2=O)cc1
inactive: Potency [2] | Potency [3] | Potency [4] | outcome [5]
active: Potency [1] 42.6 µM

Cc1ccc(N2C(=O)NC(=O)/C(=C\C=C\c3ccco3)C2=O)cc1C
active: Potency [1] 33.8 µM
inactive: Potency [2] | Potency [3] | Potency [4] | outcome [5] | Potency [6]

O=C1NC(=S)N(c2ccccc2)C(=O)/C1=C/c1ccco1
inactive: Potency [2] | Potency [3] | Potency [4] | outcome [5] | Potency [6]
active: Potency [1] 9.53 µM

Cc1c(NS(=O)(=O)c2ccccc2)ccc([N+](=O)[O-])c1Cl
inactive: Potency [1] | Potency [2] | Potency [3] | Potency [4] | outcome [5]

Cc1cccc(N2C(=O)NC(=O)/C(=C\c3cccn3-c3ccc(Cl)cc3)C2=O)c1
active: Potency [1] 47.8 µM
inactive: Potency [2] | Potency [3] | Potency [4] | outcome [5] | Potency [6]

COc1ccc(N2C(=O)NC(=O)/C(=C/c3ccc([N+](=O)[O-])s3)C2=O)cc1
inactive: Potency [2] | Potency [3] | Potency [4] | outcome [5] | Potency [6]
active: Potency [1] 33.8 µM

CCN(CC)c1ccc(N=Cc2c(O)n(-c3cc(OC)ccc3OC)c(=O)[nH]c2=O)cc1
active: Potency [2] 70.8 µM
inactive: outcome [7] | activity change, negative = inhibition [8] -6.84% | outcome [9] | Potency [10] > 20.6 µM | Potency [1] | activation [3] 4.47% [at 17.1 µM, percent relative to cAMP agonist control] | activity change, negative = inhibition [4] -9.2% [at 12.7 µM] | activity change, negative = inhibition [5] -4.74% [at 30.8 µM]

O=C(c1cc(Cl)cc(Cl)c1)N1Cc2ccccc2-n2nncc2C1
inactive: Potency [1] | Potency [2] | activation [3] -5.36% [at 17.1 µM, percent relative to cAMP agonist control] | activity change, negative = inhibition [4] -20.5% [at 12.7 µM] | activity change, negative = inhibition [5] 29.2% [at 30.8 µM] | activation [6] 5.77% [at 30.8 µM]

O=C1NCN(c2ccccc2)C12CCN(C(c1cc3ccccc3o1)c1nnnn1C1CCCC1)CC2 (configuration not stated)
inactive: Potency [1] | Potency [2] | activation [3] 13.1% [at 17.1 µM, percent relative to cAMP agonist control] | activity change, negative = inhibition [4] -12.5% [at 12.7 µM] | activity change, negative = inhibition [5] -0.487% [at 30.8 µM]

COc1ccc(-n2c(O)c(/C=C/C=Nc3ccccc3)c(=O)[nH]c2=O)cc1
active: Potency [2] 100 µM | Potency [3] 89.1 µM | Potency [4] 16.9 µM | Potency [6] 35.5 µM
inactive: Potency [1] | outcome [5]

O=C1NC(=O)N(Cc2ccco2)C(=O)/C1=C/C=C/c1ccco1
inactive: Potency [1] | Potency [2] | activation [3] 0.0468% [at 17.1 µM, percent relative to cAMP agonist control] | activity change, negative = inhibition [4] 0.223% [at 12.7 µM] | activity change, negative = inhibition [5] -7.48% [at 30.8 µM] | activation [6] -8.64% [at 30.8 µM]
